Compound activity as filed in PubChem BioAssay.
This is a sample that favours compounds with a hit; in the whole collection about 3% have one here.
SENP6 inh – SENP6 protease inhibition; Q9GZR1; Recombinant SENP6 catalytic domain, aminoluciferin luminescence; inhibition, % at 10 µM; actives 1.8% (n = 330,000); AID 2599;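 active means inhibition above about 50% at the single tested dose, limit read from the data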;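 further: plate controls were DMSO wells with enzyme for no effect and DMSO wells lacking enzyme for full effect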
Target sequence (Q9GZR1 628-1112 limits assumed): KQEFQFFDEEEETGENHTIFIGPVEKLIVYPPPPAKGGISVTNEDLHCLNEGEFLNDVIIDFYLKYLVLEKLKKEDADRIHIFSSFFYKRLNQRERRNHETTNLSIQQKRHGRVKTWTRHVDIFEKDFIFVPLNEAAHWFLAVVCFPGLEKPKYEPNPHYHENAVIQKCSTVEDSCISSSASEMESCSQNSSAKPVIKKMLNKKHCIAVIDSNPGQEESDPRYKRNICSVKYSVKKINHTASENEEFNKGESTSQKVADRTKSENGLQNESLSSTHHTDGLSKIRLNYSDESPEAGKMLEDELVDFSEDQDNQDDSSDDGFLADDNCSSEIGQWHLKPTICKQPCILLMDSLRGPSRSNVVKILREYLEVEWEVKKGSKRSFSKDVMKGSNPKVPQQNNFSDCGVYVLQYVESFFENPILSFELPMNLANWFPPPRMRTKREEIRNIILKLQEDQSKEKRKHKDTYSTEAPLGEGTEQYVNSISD
SENP8 block-1 – blocks the human protease SENP8; Q96LD8; purified SENP8, Z-RLRGG-aminoluciferin cleavage, luminescence; inhibition, % at 10 µM; actives 1.2% (n = 330,000); in the data active means inhibition above about 50%
C8 TRAIL sens – caspase-8 TRAIL sensitization; NB7+C8 cells + TRAIL, ATPlite viability luminescence; inhibition (viability loss, TRAIL sensitization), % at 10 µM; actives 1% (n = 360,000);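 active means compounds causing at least 50% loss of cell viability in the single-dose screen, relative to plate controls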
SENP7 inh – inhibitors of human SENP7 protease | inhibition, % at 5 µM | actives 1.5% (n = 330,000) | Q9BQF6 | recombinant SENP7, Z-RLRGG-aminoluciferin luminescence, 40 min;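 active means inhibition above about 50% at the single test dose, limit read from the data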;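 further: plate controls were DMSO with enzyme for no effect and no enzyme buffer wells for full effect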
PPC-1+TRAIL kill – kills PPC-1 cancer cells in the presence of TRAIL; PPC-1 cells + TRAIL, ATPLite viability luminescence; cell killing (% activity), % at 4 µM or 5 µM; actives 0.41% (n = 220,000); AID 1443;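 active means cell killing above 50% in the first pass at 4 µM, then a duplicate retest at 5 µM averaging 50% or more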;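 further: plate controls were cells with TRAIL plus DMSO for no effect and medium-only wells lacking cells for full effect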
SENP8 block-2 – SENP8 (human) protease inhibition; Q96LD8; recombinant SENP8, Nedd8 substrate fluorescence; inhibition, % at 20 µM; actives 0.64% (n = 360,000); AID 602440; in the data active means inhibition mostly above about 40%, no sharp cut-off; inactive means mostly below about 27%
SENP8 confirm – confirmation of human SENP8 protease inhibitors; shares compounds with SENP7 inh; Recombinant SENP8, Z-RLRGG-aminoluciferin luminescence, 60 min; inhibition, % at 12.5 µM; actives 40% (n = 6,200); AID 488912;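 active means mean inhibition across replicates above about 50%, limit read from the data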
SENP6 confirm – confirmation of human SENP6 protease inhibitors | inhibition, % at 12.5 µM | recombinant SENP6, Z-RLRGG-aminoluciferin luminescence | actives 58% (n = 6,200) | shares compounds with SENP7 inh
SENP7 conf – human SENP7 inhibition, confirmed | recombinant SENP7, Z-RLRGG-aminoluciferin luminescence, 40 min | shares compounds with SENP7 inh | actives 69% (n = 6,200) | inhibition, % at 12.5 µM | AID 488917
Casp3 select – selectivity test for SENP inhibitors: human caspase-3 inhibition; inhibition, % at 12.5 µM; shares compounds with SENP7 inh; purified caspase-3, Z-DEVD-aminoluciferin luminescence, 60 min; AID 488918; actives 60% (n = 6,200);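 active means mean inhibition above about 50%, limit read from the data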;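 further: plate controls were enzyme with DMSO for no effect and wells without caspase-3 for full effect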
Target sequence (P42574 28-227 limits assumed): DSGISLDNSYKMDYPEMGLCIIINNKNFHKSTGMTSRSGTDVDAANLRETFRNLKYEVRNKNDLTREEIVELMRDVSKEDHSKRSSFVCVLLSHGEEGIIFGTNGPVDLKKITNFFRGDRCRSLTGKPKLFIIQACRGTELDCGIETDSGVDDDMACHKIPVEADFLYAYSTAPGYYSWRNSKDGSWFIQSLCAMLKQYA
Luc interf – counter-screen for SENP inhibitors: luminescence interference; shares compounds with SENP7 inh; Pre-incubated SENP8/Z-RLRGG-aminoluciferin, luciferase luminescence interference; inhibition, % at 12.5 µM; actives 39% (n = 6,200); AID 488919;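 active means mean inhibition above about 50% when retested at one dose, limit read from the data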;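 further: plate controls were DMSO wells with completed reaction for no effect and substrate without enzyme for full effect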
The depositor's hits bear a star; nt = not tested or not shown.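 How the source made its calls, unless noted: active means mean inhibition above about 50% in the one-dose retest (limit read from the data); inactive means the rest.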

SMILES | SENP6 inh | SENP8 block-1 | C8 TRAIL sens | SENP7 inh | PPC-1+TRAIL kill | SENP8 block-2 | SENP8 confirm | SENP6 confirm | SENP7 conf | Casp3 select | Luc interf
Cc1cccc(C(=O)OCC(=O)NCCNC(=O)COC(=O)c2cccc(C)c2C)c1C | -13 | -5 | -7 | -2 | nt | 5 | nt | nt | nt | nt | nt
O=C(Oc1ccc2c(c1)OCO2)c1cc2c(s1)CCC2 | 81* | 60* | 17 | 68* | 5 | 1 | 76* | 74* | 89* | 56* | 65*
CCOC(=O)c1sc(NC(=O)c2ccc(C)o2)nc1C | 70* | 64* | 39 | 12 | 35 | -99 | 36 | 74* | 91* | 84* | 19
N/C(=N\OC(=O)c1ccc(Cl)cc1)c1[nH]ncc1Br | 100* | 96* | 35 | 100* | -7 | -6 | 98* | 98* | 101* | 98* | 98*
Cc1ccc(NC(=O)/C(Cl)=C\c2ccccc2)cc1 | 94* | 86* | 23 | 91* | nt | 17 | 83* | 87* | 100* | 84* | 75*
N=C1C(c2ccccc2)=C(O)CN1c1cccc2ccccc12 | -7 | 3 | -2 | 4 | 5 | -18 | nt | nt | nt | nt | nt
COc1ccc(NC(=O)CSCC(=O)N(C)Cc2ccc3c(c2)OCCO3)cc1 | 4 | 3 | -4 | -39 | nt | 16 | nt | nt | nt | nt | nt
COC(=O)c1ccc(/C=C/c2nc3ccccc3c(=O)[nH]2)cc1 | 89* | 85* | 53* | 96* | nt | -321 | 29 | 24 | 52* | 63* | -4
CCNC(=O)N1CCCC(C(=O)c2ccc(C(F)(F)F)cc2)C1 (stereo not drawn) | 0 | 11 | -2 | -1 | nt | 10 | nt | nt | nt | nt | nt
CCc1ccc(Nc2ccc3nonc3c2[N+](=O)[O-])cc1 | -13 | 2 | -21 | -2 | nt | 24 | nt | nt | nt | nt | nt
COc1ccc(-c2cc(=O)oc3cc(OCC(=O)NCC4CCC(C(=O)O)CC4)ccc23)cc1 (stereo not drawn) | 9 | -1 | -6 | -8 | nt | 1 | nt | nt | nt | nt | nt
CSc1ccc(C2N=C(c3ccccc3)NO2)cc1 (stereo not drawn) | 61* | 45 | 11 | 11 | nt | -100 | 20 | 7 | 34 | 11 | 18
COc1cc(CN(CC2CCCO2)C(=O)c2cccs2)cc(OC)c1OC (stereo not drawn) | 12 | -3 | -4 | 78* | nt | 14 | -5 | -6 | -8 | 2 | 6
CCOc1ccc(NC(=O)CC2Nc3ccccc3NC2=O)cc1 (stereo not drawn) | 11 | 4 | 4 | 7 | 2 | -50 | nt | nt | nt | nt | nt
CCC(C)[C@H](NC(=O)Nc1ccc(S(N)(=O)=O)cc1)C(=O)O (stereo partly drawn) | -19 | -10 | 1 | -12 | 18 | 10 | nt | nt | nt | nt | nt
Cc1cc(C)c2cccc(N)c2n1 | 71* | 2 | -2 | 7 | 10 | -6 | -22 | -18 | -7 | -6 | -5
COc1cccc2c(N/N=C/c3ccccc3)cc(C)nc12 | -6 | -5 | -9 | 7 | nt | -267 | nt | nt | nt | nt | nt
COc1ccc2nc(NC(=O)c3cccs3)sc2c1 | 96* | 94* | -8 | 97* | 47 | 12 | 2 | 4 | -3 | 10 | 17
CCOC(=O)c1c(S(=O)(=O)NCC(=O)Nc2ccccc2)c(C)n(C)c1C | -10 | -7 | 9 | 73* | nt | -18 | -12 | -11 | -11 | -5 | -15
O=C(CCN1C(=O)C2C3CC(C(Br)C3Br)C2C1=O)OCC(=O)c1cccc([N+](=O)[O-])c1 (stereo not drawn) | 0 | -5 | -6 | -6 | nt | 6 | nt | nt | nt | nt | nt
CC1=NN(C(N)=S)C(=O)C1N=Nc1c(Br)cc(Br)cc1Br (stereo not drawn) | 85* | 74* | -14 | 0 | nt | 18 | 1 | 82* | 90* | 51* | 58*
CC(C)(C)OC(=O)N(Cc1ccccc1)Cc1ccccc1OCc1cccc(NC(=O)c2ccccc2)c1 | nt | nt | -10 | nt | nt | 6 | nt | nt | nt | nt | nt
O=C(CCN1C(=O)/C(=C/c2ccc3c(c2)OCO3)SC1=S)Nc1ccc(C(=O)O)cc1 | 14 | 40 | 11 | 1 | nt | 19 | nt | nt | nt | nt | nt
CCCCNC(=S)Nc1cccc2cnccc12 | -3 | 3 | 9 | 3 | 21 | -79 | nt | nt | nt | nt | nt
COc1ccc(Cn2c(O)c(C=Nc3ccc(O)cc3)c3ccccc3c2=O)cc1 | 67* | 3 | -6 | 47 | 18 | -24 | 5 | 36 | 10 | 4 | 0
SMILES | SENP6 inh | SENP8 block-1 | C8 TRAIL sens | SENP7 inh | PPC-1+TRAIL kill | SENP8 block-2 | SENP8 confirm | SENP6 confirm | SENP7 conf | Casp3 select | Luc interf
Cc1ncoc1C(=O)Nc1ccc2c(c1)OCCO2 | 64* | 60* | 8 | 77* | 6 | 3 | 70* | 66* | 89* | 91* | 72*
Cc1cc(N2CCN(C)CC2)nc2ccc(NC(=S)N3CCN(c4ccc(Cl)cc4)CC3)cc12 | 55* | 2 | -22 | 8 | 15 | -387 | 12 | 6 | 9 | 5 | 3
Cc1cccc(NCc2nc3ccccc3n2Cc2ccccc2)c1 | 58* | 23 | -6 | 27 | -14 | -1 | 29 | 26 | 58* | 25 | 35
CC(C)Cc1cc(C(=O)Nc2ccc(F)cc2F)no1 | 64* | 45 | 1 | 56* | 3 | 23 | -8 | 47 | 82* | 60* | 5
Cc1cc(N)n(-c2nc3ccccc3s2)n1 | 87* | 86* | 48 | 93* | nt | 9 | 92* | 93* | 100* | 93* | 40
CCC(C)c1ccc(OCc2ccc(C(=O)O)o2)cc1 (stereo not drawn) | 95* | 94* | -8 | 80* | nt | 14 | 3 | 98* | 102* | 48 | 98*
O=C(CC(NC(=O)C(F)(F)F)c1ccccc1)Nc1nnc(CCc2ccccc2)s1 (stereo not drawn) | 4 | -11 | 2 | -5 | 18 | -172 | nt | nt | nt | nt | nt
Cc1ccc(C(=O)c2c3ccc(C(F)(F)F)cc3[n+]([O-])n2CCC(N)=O)cc1 | 9 | -1 | 2 | -2 | nt | -2 | nt | nt | nt | nt | nt
Cc1onc(-c2ccccc2)c1-c1nnc(CN2CCN(S(=O)(=O)c3ccccc3F)CC2)o1 | -12 | 4 | -19 | 4 | nt | -1 | nt | nt | nt | nt | nt
COc1ccc(Cc2noc(CN3CCCC(OCc4ccccn4)C3)n2)cc1OC (stereo not drawn) | 8 | 3 | -8 | 8 | 20 | -2 | nt | nt | nt | nt | nt
O=C(COC(=O)CNC(=O)c1ccco1)NCc1ccc(F)cc1 | -4 | -7 | 3 | -7 | 14 | 10 | nt | nt | nt | nt | nt
C/C(=N\Nc1ccc([N+](=O)[O-])cc1)c1ccc(-n2nncc2C)cc1 | -2 | -5 | 3 | -10 | 3 | -190 | nt | nt | nt | nt | nt
COc1cccc(NC(=O)n2ncc3c(C)cccc32)c1 | 99* | 95* | 53* | 100* | nt | 20 | 100* | 101* | 103* | 99* | 98*
